# Cruzain noTriton – blocks cruzain activity in detergent-free assay; AID 1476; purified cruzain, Z-FR-AMC fluorescence, no detergent; 2.3% of 200,000 active; Potency, µM, inactives show max response, negative = inhibition, usual class: inhibitors; P25779;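 further: plate controls were enzyme without inhibitor for no effect and buffer without enzyme for full effect; nearly all actives have a fitted effect of over 40% in size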
#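 Detergent-free condition (0.00005% Triton X-100) in acetate buffer pH 5.5 with DTT. 1.5 nM enzyme and compound were pre-mixed 15 min, then 2 uM Z-FR-AMC substrate added; reaction progress from fluorescence change between first and third reads (60 s).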
# Cruzain Triton – cruzain (T. cruzi) inhibition with detergent. purified cruzain, Z-FR-AMC fluorescence, 0.01% Triton. 0.43% of 200,000 active. Potency, µM, for inactives: max response, negative = inhibition, usual class: inhibitors. P25779;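 further: plate controls were neutral wells for no effect and buffer without enzyme for full effect; nearly all actives have a fitted effect of over 40% in size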
#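 Cruzain (1.5 nM) preincubated 15 min at RT with compound in 100 mM sodium acetate pH 5.5, 5 mM DTT, 0.01% Triton X-100. Reaction started with 2 uM Z-FR-AMC; AMC fluorescence (ex 360/em 450 nm) change over 60 s gave rate.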
# Papain counter – blocks papain protease activity, flagging nonselective cruzain hits; shares compounds with Cruzain Triton; purified papain, Z-FR-AMC fluorescence cleavage; Potency, µM, for the others: max response, negative = inhibition, hits mostly inhibitors; 41% of 410 active; AID 2161;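 further: 0% = no-compound wells and -100% = no-enzyme wells; nearly all actives have a fitted effect of over 35% in size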
# Target sequence (P00784 whole entry, looked up): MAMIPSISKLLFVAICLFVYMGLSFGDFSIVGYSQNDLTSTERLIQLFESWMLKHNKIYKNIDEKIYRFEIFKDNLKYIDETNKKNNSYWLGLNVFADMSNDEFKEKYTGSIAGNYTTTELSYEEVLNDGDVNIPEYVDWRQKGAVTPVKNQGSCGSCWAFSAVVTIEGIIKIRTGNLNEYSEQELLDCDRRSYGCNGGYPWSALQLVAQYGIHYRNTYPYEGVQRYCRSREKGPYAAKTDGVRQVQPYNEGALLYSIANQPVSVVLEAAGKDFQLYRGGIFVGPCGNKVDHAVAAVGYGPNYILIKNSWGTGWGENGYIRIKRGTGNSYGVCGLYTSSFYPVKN
# Numbers without * were called inactive; ? = inconclusive; . = no result shown. Shown are actives, neighbours in structure and some others; about 2.5% of the full set was active somewhere. The call rests on the fitted dose curve; in most records, active means well fitted curve in the direction sought with a large enough effect; inconclusive means small, poorly fitted or top-dose-only effect, or another doubt; inactive means no such curve, though single readings can be large; an effect the other way counts as inactive or inconclusive. Potency means the concentration at half of the fitted maximal effect.
SMILES,Cruzain noTriton,Cruzain Triton,Papain counter
COCCN=C1OC(=O)N2C(=O)C3=C4C(C[C@H]5C(=O)N(CC(=O)OC)C(=O)[C@H]5[C@H]4[C@@]12Cc1ccccc1)[C@H]1C(=O)N(CC(=O)OC)C(=O)[C@H]1[C@H]3C (some centres not stated),?,-0.6%,.
Cn1nc(-c2ccncc2)nc2c(=O)n(C)c(=O)nc1-2,.,.,-6.5%
O=C(CSc1ccc(Cl)cc1)Nc1ccc(N2CCN(C(=O)c3ccco3)CC2)cc1,-10.1%,-1.2%,.
COc1ccc(-c2noc(-c3ccc(NCc4ccc(C)cc4)c([N+](=O)[O-])c3)n2)cc1OC,-4.5%,-11.2%,.
COc1ccc(OCCn2c(CCNC(=O)C3CCCCC3)nc3ccccc32)cc1,.,.,-16.9%
O=c1cc(-c2cccc(Br)c2)nc(-c2ccccc2F)o1,10µM*,8.91µM*,0.6%
COc1cc(NC(=O)COC(=O)CC(C)(C)C)c(C)cc1[N+](=O)[O-],4.6%,-1.4%,.
COc1ccc(NC(=O)CSc2nc3ccccc3c3nc4ccccc4n23)cc1,-22.8%,-1.5%,.
O=C(NC1CCCC1)c1ccc2c(=O)n(Cc3ccccc3)c(SCc3cccc(F)c3)nc2c1,-1.8%,-0.7%,.
Cc1ccc(OCCn2c(CCNC(=O)C(C)C)nc3ccccc32)cc1,-8.9%,-6.0%,.
CCOc1ccc(-c2cc3nc(C4CCN(C(=O)OC(C)(C)C)CC4)c(C(=O)Nc4c(C)cccc4C)cn3n2)cc1,-20.5%,-9.2%,.
C=CCn1c(-c2ccccc2)c[nH]c1=S,6.9%,2.0%,.
CC1(C)CC(N=C=O)CC(C)(CN=C=O)C1 (configuration not stated),-9.1%,-1.1%,.
Cc1cccc(C)c1OCCCn1c(CCNC(=O)C2CCCCC2)nc2ccccc21,6.6%,3.55µM*,-20.6%
CCCOc1ccc(/C=C/C(=O)Nc2ccc([N+](=O)[O-])cc2)cc1,-27.0%,-10.9%,.
O=C(CSC1=Nc2ccccc2N=C(c2ccc(F)cc2)C1)NCc1ccccc1Cl,8.5%,-3.2%,.
N#Cc1nc(Nc2cc(F)cc(F)c2)nc(NC2CCCC2)n1,.,.,0.316µM*
CC(CNC(=O)CCn1c(=O)c2cccn2c2ccc(F)cc21)c1ccccc1 (configuration not stated),29.5%,-7.3%,.
COc1ccc(-c2nn(CCC(=O)O)cc2/C=C2\SC(N)=NC2=O)cc1OC,2.8%,-3.9%,.
CCOC(=O)CNc1nc(C#N)nc(N2CCOCC2)n1,2µM*,2.24µM*,2.24µM*
CS(=O)(=O)C1=NSC2=NC(=O)/C(=C\c3ccc(-c4ccccc4)o3)C(=N)N21,23.9%,-15.8%,.
CCNc1nc(C#N)nc(N2CCCCC2)n1,.,.,2.51µM*
C=CC(C1=CC(=O)C(OC)=CC1=O)c1ccccc1 (configuration not stated),-3.3%,-7.3%,.
CN(C)c1nc(C#N)nc(N2CCOCC2)n1,3.16µM*,3.98µM*,2.24µM*
CCOc1ccc(-c2nn3c(-c4cc(-c5ccccc5)n[nH]4)nnc3s2)cc1,.,.,-3.2%
SMILES,Cruzain noTriton,Cruzain Triton,Papain counter
COc1cccc2c1[C@@H]1CN(CCCCn3c(=O)[nH]c4c(sc5ncc(-c6ccccc6)nc54)c3=O)C[C@@H]1CO2,?,28.2µM*,-13.5%
CC(=O)N1CCN(c2ccc(NC(=O)c3ccc(N4CCCC4)c([N+](=O)[O-])c3)cc2Cl)CC1,12.6%,1.2%,.
Cc1oc2ncn(C)c(=O)c2c1C(=O)Nc1ccc(F)cc1,4.8%,0.9%,.
COc1ccc(-c2cnnn2-c2ccc(NC(=O)/C=C/c3ccc(OC)c(OC)c3)cc2)cc1,12.6µM*,3.55µM*,-14.4%
CC(=O)Nc1ccc(N2N=C(C)C(N=Nc3ccccc3)C2=O)cc1 (configuration not stated),?,-4.7%,.
O=C(O)c1ccc(N[C@@H]2OC[C@@H](O)[C@@H](O)[C@@H]2O)cc1,3.2%,1.1%,.
Cc1cccc(-n2ccnc2SCC(=O)Nc2nnc(C)s2)c1,3.5%,4.7%,.
CC1=CC2=NC(=O)/C(=C\c3cccn3CCOc3ccc(C)c(C)c3)C(=N)N2O1,1.8%,-6.0%,.
CCc1ccc(/C=N/NC(=O)c2cc(-c3ccccc3OC)nc3ccccc23)s1,-27.3%,-7.8%,.
COC(=O)c1c(SCC(=O)Nc2cccc(C(F)(F)F)c2)[nH]c2ccccc2c1=O,-11.8%,0.3%,.
CN1C(=O)/C(=N\OC(=O)c2cccc3ccccc23)c2ccccc21,7.94µM*,3.16µM*,15.8µM*
Cc1ccccc1CNC(=O)C(=O)NCC(c1ccc2c(c1)OCO2)N1CCOCC1 (configuration not stated),-5.3%,-0.7%,.
COc1ccccc1Cn1cc(C(=O)c2ccc(C)cc2)c(=O)c2cc(C)ccc21,?,3.9%,.
O=[N+]([O-])c1ccc(N/N=C/c2c[nH]c3ccccc23)c(S(=O)(=O)Nc2ccc(Cl)cc2)c1,?,0.2%,.
COc1ccc2oc(=O)c(-c3nc(-c4cc(OC)c(OC)c(OC)c4)no3)cc2c1,15.0%,0.1%,.
Cc1oc(=O)c(NC(=O)c2cccc(Cl)c2)cc1C(=O)c1ccccc1,0.631µM*,1.26µM*,-5.3%
C=CCn1c(SCC(=O)Nc2ccccc2OC)nnc1-c1ccco1,-9.4%,1.1%,.
ClC1=C(Cl)C2(Cl)C3C4C=CC(C4)C3C1(Cl)C2(Cl)Cl (configuration not stated),8.4%,7.5%,.

# From PubChem
